Bioassay records deposited in PubChem by The Scripps Research Institute Molecular Screening Center.
MITF primary: inhibitors of human MITF. O75030. AlphaScreen MITF homodimerization, bead proximity signal. 650,000 compounds, 0.91% hits. inhibition, % at 2.6 µM; in the data active = inhibition above about 50%
TEAD-YAP inh: TEAD-YAP interaction inhibition | HEK-TIYL cells, TEAD-Gal4/YAP UAS-luciferase luminescence | inhibition, % at 9.12 µM | 640,000 compounds, 1.4% hits; in the data active = inhibition above about 32%
FBW7 activator: human FBW7 E3 ligase activation, primary screen. Q969H0. AlphaScreen FBW7–phospho-cyclin E peptide binding, activator screen. 650,000 compounds, 0.13% hits. normalized activity (activation), % at 26.1 µM. AID 1259310; in the data active = normalized activity above about 1.9%;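 note: purified mutant Fbw7 with reduced substrate affinity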
GPR151 ag: human GPR151 activation | 650,000 compounds, 1% hits | PathHunter beta-arrestin GPR151 cells, luminescence | AID 1508602 | activation, % at 11.2 µM; in the data active = activation above about 4.9%
GPR151 conf act: confirmation of human GPR151 activators; shares compounds with GPR151 ag; GPR151 PathHunter beta-arrestin cells, luminescence, 90 min; % of EA-reagent control over plate median; activation, % at 11.2 µM; 6,700 tested, under 10 active; AID 1508609;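 active = mean percent activation across replicates above the confirmation screen cutoff of 4.91%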
GPR119 counter: GPR119 activation, counter-screen for GPR151 activators | shares compounds with GPR151 ag | GPR119 PathHunter beta-arrestin cells, luminescence, 90 min; 0 = compound-well median, 100 = enzyme-acceptor control | activation, % at 11.2 µM | 6,700 compounds, 0.3% hits;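 active = mean percent activation in the counterscreen above 29.09%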;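 note: counterscreen on off-target GPR119 to flag nonselective hits from the GPR151 activator screen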
Target sequence (Q8TDV5 whole entry, looked up): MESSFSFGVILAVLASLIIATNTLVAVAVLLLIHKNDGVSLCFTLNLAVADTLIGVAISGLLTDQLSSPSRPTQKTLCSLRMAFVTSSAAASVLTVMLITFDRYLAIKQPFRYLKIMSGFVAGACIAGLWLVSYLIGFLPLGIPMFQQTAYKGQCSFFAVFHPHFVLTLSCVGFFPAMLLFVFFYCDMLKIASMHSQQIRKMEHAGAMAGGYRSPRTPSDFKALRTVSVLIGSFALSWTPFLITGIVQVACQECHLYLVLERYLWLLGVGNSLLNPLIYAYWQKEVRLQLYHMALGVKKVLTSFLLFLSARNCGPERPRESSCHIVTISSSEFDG
Each line names hits and unclear results; the compound was inactive in the other large screens (follow-up assays come after a bar, where shown). This is a sample that favours compounds with a hit; in the whole collection about 3.5% have one here.

O=C(CCn1nc(-c2ccccc2)c2ccccc2c1=O)NCc1ccccc1	GPR151 ag 18 | GPR151 conf act inactive | GPR119 counter inactive
COC(=O)c1cc(OC)c(OC)cc1NC(=O)CCN1C(=O)c2ccccc2C1=O	GPR151 ag 5.9 | GPR151 conf act inactive | GPR119 counter inactive
CCOC(CNC(=O)c1ccc2nc3[nH]c4ccccc4c3nc2c1)OCC	none
N#Cc1ccc(S(=O)(=O)NCCc2ccncc2)cc1	GPR151 ag 5.2 | GPR151 conf act inactive | GPR119 counter inactive
COc1ccc(C(=O)N/C(=C\c2ccc(-c3ccc(Br)cc3)o2)C(=O)NCC2CCCO2)cc1 (configuration not stated)	none
CCCCn1c(Cc2ccccc2)nnc1SCC(=O)OCC	none
CCOC(=O)c1c(CSc2ncc(C)c(C)n2)n(-c2ccccc2)c2cc(Br)c(OC)cc12	none
CCCCCCc1c(C)c2ccc(OC(C)C(=O)OC)cc2oc1=O (configuration not stated)	GPR151 ag 5.7 | GPR151 conf act inactive | GPR119 counter inactive
CCc1ccc(NC(=O)CCc2ccc(CC)o2)cc1	GPR151 ag 8.5 | GPR151 conf act inactive | GPR119 counter inactive
O=C1CN(S(=O)(=O)c2cccc(Cl)c2Cl)c2ccccc2N1	GPR151 ag 6.8 | GPR151 conf act inactive | GPR119 counter inactive
CCOC(=O)COc1ccc(/C=C2\C=C(c3ccc(Br)cc3)OC2=O)cc1OC	GPR151 ag 13 | GPR151 conf act inactive | GPR119 counter inactive
CC(=O)Nc1ccc(NC(=O)C/C(C)=N/NC(=O)C(=O)NCCO)cc1	GPR151 ag 5.8 | GPR151 conf act inactive | GPR119 counter inactive
CCC(CO)NCc1ccc(OCC(=O)NC(C)c2ccccc2)c(OC)c1 (configuration not stated)	GPR151 ag 6.0 | GPR151 conf act inactive | GPR119 counter inactive
CC(C)=CCN1CCN(Cc2cccc(OCCO)c2)CC1CCO (configuration not stated)	none
CCCC1=NN(C(=O)c2ccccc2N)C(O)(C(F)(F)F)C1 (configuration not stated)	none
C=CCOc1ccc(C2/C(=C(/O)c3ccc(OCC)c(C)c3)C(=O)C(=O)N2Cc2cccnc2)cc1 (configuration not stated)	GPR151 ag 6.6 | GPR151 conf act inactive | GPR119 counter inactive
O=C(O)c1cc(C2COc3ccccc3O2)nc2ccc(-c3cn[nH]c3)cc12 (configuration not stated)	GPR151 ag 13 | GPR151 conf act inactive | GPR119 counter inactive
COC(=O)c1cccc(NC(=O)COc2cc(Cl)ccc2Cl)c1	none
O=C(Nc1ccc(Br)cc1F)c1cnccn1	none
OCC1CCN(C2CCCN(Cc3ccc4nsnc4c3)C2)CC1 (configuration not stated)	none
CCC(C)NC(=O)CSc1nc2ccccc2c(=O)n1CCCN1CCCCC1CC (configuration not stated)	none
Cc1no[n+]([O-])c1COc1ccccc1C=C1C(=O)NC(=S)NC1=O	GPR151 ag 6.2 | GPR151 conf act inactive | GPR119 counter inactive
COC(=O)c1ccc(CSc2nc(C)[nH]c2[N+](=O)[O-])o1	none
COc1ccc(NC(=O)Nc2ccc(CN3CCN(C)CC3)cc2)cc1	none
CCOc1ccccc1N(CC(=O)N1CCCC1)S(=O)(=O)c1ccc(C)cc1	GPR151 ag 6.0 | GPR151 conf act inactive | GPR119 counter inactive
Cc1ccc(/C(O)=C2/C(=O)C(=O)N(CC3CCCO3)C2c2ccc([N+](=O)[O-])cc2)cc1 (configuration not stated)	none
Cc1ccc(C2C3=C(CC(C)(C)CC3=O)Nc3n[nH]c(C)c32)cc1 (configuration not stated)	GPR151 ag 8.4 | GPR151 conf act inactive | GPR119 counter inactive
Cc1noc(C)c1-c1nc2ncnc(NC3CC3)c2[nH]1	GPR151 ag 5.5 | GPR151 conf act inactive | GPR119 counter inactive
O=C(O)CCC(=O)Nc1ccccc1C(=O)N1CCCC1	none
CCOc1ccccc1OCCN1CCOCC1	none
CC1(C)CC2CC(C)(CN2C(=O)CSc2nc3ccccc3[nH]2)C1 (configuration not stated)	none
O=C(N1CCCCCC1)N1c2ccccc2Sc2ccccc21	none
